Laboratory results reported in PubChem BioAssay (NCATS).
Results filed as inconclusive are left out. The source made the active and inactive calls. The call rests on the fitted dose curve; in most records, active means well fitted inhibition curve with a large enough effect; inconclusive means small, poorly fitted or top-dose-only effect; inactive means flat fitted curve, though single readings scatter.

What follows are compounds tested on NIH3T3 (assay: qHTS assay to identify novel small-molecules to repurpose for Merkel cell carcinoma treatment (AID 1296009; further: nearly all actives have a fitted effect of over 60% in size)). Conditions: MCC and control cell lines, CellTiter-Glo viability, 72 h; at 44.8 µM (top of the series) unless noted.
From the text: MCC is a rare and aggressive neuroendocrine skin cancer with limited treatment options. Approximately 80% of MCCs have the Merkel cell polyomavirus (MCPyV) DNA integrated into the host genome (virus-positive: VP-MCC) and viral oncogenes drive oncogenesis. The remaining MCCs are virus-negative (VN-MCC) and are caused by UV mutagenesis. To identify novel treatments for VP-MCC and/or VN-MCC we screened three VP-MCC cell lines (WAGA, MKL-1, MKL-2), three VN-MCC cell lines (MCC-13, MCC-26, UISO), and four immortalized, non-transformed control cell lines (HaCaT, HEK293T, CRL7250, NIH-3T3) against ~2,400 compounds in the NCGC Pharmaceutical Collection (NPC) and ~1,900 compounds in the Mechanism Interrogation PlatE (MiPE). Using cell viability as a readout (CellTiter-Glo assay) we found both overlapping and distinct drugs that can be repurposed for the treatment of VP-MCC and VN-MCC.
A high-throughput screen was conducted in 1536-well white flat bottom plates (Corning) on a Kalypsys robotic system. Cell lines WAGA, MKL-1, MKL-2, MCC-13, MCC-26, UISO, HaCaT, HEK293T, CRL7250, and NIH-3T3 were screened against 2 small molecule annotated drug libraries NPC and MIPE in dose response (8 and 11 pt. respectively) measuring cell viability after 72 hours of incubation. […] A 1,536 pintool (Kalypsys) was used to transfer 23 nL of compound in DMSO to the 1,536-well assay plates. After 72 hr incubation at 37 degree celsius, 2.5 uL of CellTiter-Glo (Promega) was dispensed into each well using a BiorapTR. Plates were incubated at room temperature for 10 min, transferred to a ViewLux (PerkinElmer) and the luminescence was recorded using an exposure time of 2 seconds. Relative luminescence units (RLUs) were normalized to in-plate controls (no cells as a positive (cytotoxicity) control, DMSO as negative control) and the normalized data was processed using NCATS in-house software.
With `C[C@H]1C[C@H]2[C@@H]3CCC4=CC(=O)C=C[C@]4(C)[C@@]3(F)[C@@H](O)C[C@]2(C)[C@@]1(O)C(=O)COP(=O)(O)O` the outcome was “inactive”. With `CC(C)=CC/C=C(/C)[C@H]1CC[C@]2(C)[C@@H]1[C@H](O)CC1[C@@]3(C)CC[C@H](O)C(C)(C)[C@@H]3[C@@H](O[C@@H]3O[C@H](CO)[C@@H](O)[C@H](O)[C@H]3O[C@@H]3O[C@@H](C)[C@H](O)[C@@H](O)[C@H]3O)C[C@]12C` (stereo not given in full) the outcome was “inactive [at 17.4 µM]”. With `C=C1CC[C@@H]2[C@](C)(CC[C@H](O)[C@@]2(C)CCC=C(C)C)[C@@H]1Cc1c[nH]c2ccccc12` the outcome was “inactive [at 17.4 µM]”. For `C=C1C[C@@]23CC[C@@H]4[C@](C)(C(=O)O)CCC[C@@]4(C)C2=CC[C@H]1C3`, the outcome was “inactive”. With `CC(C)(O)c1ccc2c(c1)C(O)CC1C(C)(C(=O)O)CCCC21C` (stereo not given) the outcome was “inactive”. For `CC(=O)NCCCCn1c2c(c3ccccc31)C(=O)NCC2`, the outcome was “inactive”. `CCn1c2ccccc2c2cc(CNC)ccc21` was tested, and the outcome was “inactive”. `CCOC(=O)Nc1nc2ccccc2[nH]1` was tested, and the outcome was “inactive”. In the case of `CCNC(=O)CCC/C=C\C[C@@H]1[C@@H](/C=C/C(O)CCc2ccccc2)[C@@H](O)C[C@@H]1O` (stereo not given in full), the outcome is reported as “inactive”. `CC(/C=C/C1(O)C(C)(C)CC(O)CC1(C)O)OC1OC(CO)C(O)C(O)C1O` (stereo not given) was tested, and the outcome was “inactive [at 17.4 µM]”. `COc1ccc([C@H]2Cc3cccc(O)c3C(=O)O2)cc1` was tested, and the outcome was “inactive”. In the case of `Nc1nonc1C(=Nc1ccc(F)c(Cl)c1)NO`, the outcome is reported as “inactive”. With `O=S(=O)(Nc1ccc(C(O)(C(F)(F)F)C(F)(F)F)cc1)c1cccs1` the outcome was “inactive”. For `C[C@]12CCC(=O)C=C1[C@@H](O)C[C@@H]1[C@@H]2[C@@H](O)C[C@@]2(C)[C@H]1CC[C@]2(O)C(=O)CO`, the outcome was “inactive”. For `Cc1cn2c(N)c(Cl)cc(C(=O)NCC3CCN(CC(C)C)CC3)c2n1`, the outcome was “inactive”. `CCC(C)C(=O)O[C@@H]1[C@@H](O)[C@@H](O[C@H]2O[C@H](CO)[C@@H](O)[C@H](O)[C@H]2O)O[C@H](CO)[C@H]1O` (stereo not given in full) was tested, and the outcome was “inactive [at 17.4 µM]”. `Cc1ncc([N+](=O)[O-])n1CC(O)CN1CCOCC1` (stereo not given) was tested, and the outcome was “inactive”. For `CC(C)C1=CCC(C)(O)C(OC2OC(CO)C(O)C(O)C2O)C1` (stereo not given), the outcome was “inactive”. `CC(C)(C)c1cc(CN2CCN(CC(O)c3ccc(Cl)cc3)CC2)cc(C(C)(C)C)c1O` (stereo not given) was tested, and the outcome was “inactive”. For `C=CC(C)(CC/C=C(\C)CC/C=C(\C)CC(O)/C=C(\C)C(=O)O)O[C@@H]1O[C@H](CO)[C@@H](O)[C@H](O)[C@H]1O[C@@H]1O[C@H](CO)[C@@H](O)[C@H](O)[C@H]1O` (stereo not given in full), the outcome was “inactive [at 17.4 µM]”. For `CCOC(=O)c1ccnc(CNCC(=O)N(CC)CCN(C)C)c1`, the outcome was “inactive”. With `COc1cc(CCc2ccccc2)c(C(=O)O)c2c1CC(C(C)(C)O)O2` (stereo not given) the outcome was “inactive”. With `COC(=O)C1(Cc2ccc(O)cc2)OC(=O)C(OC)=C1c1ccc(O)cc1` (stereo not given) the outcome was “inactive”. For `Cc1c(N2C(=O)c3ccc(C(=O)O)cc3C2=O)c(=O)n(-c2ccccc2)n1C`, the outcome was “inactive”. With `CCOC(=O)[C@H](CCc1ccccc1)N[C@@H](C)C(=O)N1C2CCCCC2C[C@H]1C(=O)O` (stereo not given in full) the outcome was “inactive”. In the case of `CCCC1=CC2=C(CO1)C(=O)C(C)(OC(=O)c1c(C)cc(OC)cc1O)C(O)C2` (stereo not given), the outcome is reported as “inactive [at 17.4 µM]”. `CC12CC34C=CC(=O)C(C)(CCC(=O)O)C3C(CC1C4)O2` (stereo not given) was tested, and the outcome was “inactive”. `CC1(C)CC2C(O)C3=C(CC(C)(O)C2C1)C(=O)OC3O` (stereo not given) was tested, and the outcome was “inactive”. With `C=C(C)[C@@H]1CC[C@](C)(O)[C@@H](OC(=O)c2ccccc2)C1` the outcome was “inactive”. In the case of `CCC[C@@H]1C[C@@H](C(=O)N[C@@H]([C@H]2O[C@H](SC)[C@H](OP(=O)(O)O)[C@@H](O)[C@H]2O)[C@H](C)Cl)N(C)C1`, the outcome is reported as “inactive [at 17.4 µM]”. In the case of `COC1=CC(=O)C[C@@H](C)[C@]12Oc1cc(OC)cc(OC)c1C2=O`, the outcome is reported as “inactive”. In the case of `NC(=O)c1ccc(OCC2NC(=O)C3CCCN3C2=O)cc1` (stereo not given), the outcome is reported as “inactive”. `C[C@]12CCC[C@](C)(C(=O)O)C1CCC13C=C(CO)C(CCC12)C3` (stereo not given in full) was tested, and the outcome was “inactive”. With `Cc1cc(Nc2ncc(Cl)c(Nc3ccccc3S(=O)(=O)C(C)C)n2)c(OC(C)C)cc1C1CCNCC1` the outcome was “inactive”. With `COc1ccc2c(c1O)OC[C@H]1c3ccc(O)cc3O[C@@H]21` the outcome was “inactive”. With `CC(=O)[C@@H]1CC[C@]2(C(=O)O)CC[C@]3(C)C(CCC4[C@@]5(C)CC[C@H](O)C(C)(C)C5CC[C@]43C)C12` (stereo not given in full) the outcome was “inactive [at 17.4 µM]”. With `CC(=O)OC1C=C(C(=O)O)C2(CO)CCC(C)C(C)(CCc3ccoc3)C2C1` (stereo not given) the outcome was “inactive [at 17.4 µM]”. In the case of `COC(=O)[C@H](OC(C)=O)[C@H]1C(C)(C)C(=O)[C@H]2CC3=C4CC(=O)O[C@@H](c5ccoc5)[C@]4(C)CCC3[C@@]1(C)C2=O` (stereo not given in full), the outcome is reported as “inactive [at 17.4 µM]”. `O=C(NC[C@H](O)CN1CCc2ccccc2C1)c1cc(NC2COC2)ncn1` was tested, and the outcome was “inactive”. For `C=C1C2=CC(O)C(C)C1(C)CC/C(C)=C/CCC1(C)OC1C2=O` (stereo not given), the outcome was “inactive”.
